Assay results published in PubChem BioAssay (NCI).
Compounds without any hit were thinned out: in the full panel of roughly 83,000, 20% have a hit.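 Activity criterion: percent growth below 10, measured after cells in 96-well plates were exposed to a single compound concentration for 48 hours.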 A number with no mark means an inactive call. Activity calls are given as the source filed them.

How the values were obtained:
Experiment in all cases: NCI-60 one-dose screen, 48 h (100 = growth as untreated, 0 = no growth, -100 = all killed)
Conditions in all cases: 10 µM unless noted
HCT-15 colon = test system: HCT-15 colon
HT29 colon = test system: HT29 colon
SNB-75 CNS = test system: SNB-75 CNS
SNB-19 CNS = test system: SNB-19 CNS
U251 CNS = test system: U251 CNS
PC-3 prostate = test system: PC-3 prostate
SK-MEL-5 melanoma = test system: SK-MEL-5 melanoma
UACC-62 melanoma = test system: UACC-62 melanoma
LOX IMVI melanoma = test system: LOX IMVI melanoma
SK-MEL-28 melanoma = test system: SK-MEL-28 melanoma
EKVX NSCLC = test system: EKVX NSCLC
SN12C renal = test system: SN12C renal
UO-31 renal = test system: UO-31 renal
TK-10 renal = test system: TK-10 renal
ACHN renal = test system: ACHN renal
CAKI-1 renal = test system: CAKI-1 renal
A498 renal = test system: A498 renal
CCRF-CEM leukemia = test system: CCRF-CEM leukemia
MOLT-4 leukemia = test system: MOLT-4 leukemia

SMILES	growth (HCT-15 colon)	growth (HT29 colon)	growth (SNB-75 CNS)	growth (SNB-19 CNS)	growth (U251 CNS)	growth (PC-3 prostate)	growth (SK-MEL-5 melanoma)	growth (UACC-62 melanoma)	growth (LOX IMVI melanoma)	growth (SK-MEL-28 melanoma)	growth (EKVX NSCLC)	growth (SN12C renal)	growth (UO-31 renal)	growth (TK-10 renal)	growth (ACHN renal)	growth (CAKI-1 renal)	growth (A498 renal)	growth (CCRF-CEM leukemia)	growth (MOLT-4 leukemia)
C=CCn1c(=O)c2cnc(Nc3ccc(N4CCN(C)CC4)cc3)nc2n1-c1cccc(C(C)(C)O)n1	4.74% (active)	-12.4% (active)	3.88% (active)	26.9%	16.7%	28.4%	18.2%	42.6%	5.87% (active)	64.4%	22.5%	28.4%	10.5%	13.8%	25.4%	23.3%	-26% (active)	8% (active)	3.84% (active)
COc1cc(Nc2ncc(F)c(Nc3ccc4c(n3)NC(=O)C(C)(C)O4)n2)cc(OC)c1OC	53.3%	12.3%	-7.82% (active)	64.6%	48.5%	51.9%	71.8%	58%	9.51% (active)	67.1%	52.4%	36.6%	2.95% (active)	27.2%	5.32% (active)	9.51% (active)	-43.9% (active)	61%	52.4%
CNC(=O)c1cccc2cc(Oc3ccnc4cc(OCC5(N)CC5)c(OC)cc34)ccc12	57.8%	34.6%	26.7%	67.6%	66.4%	66.9%	76.5%	82.2%	46.3%	87%	84.1%	52.7%	37.6%	63.9%	30.9%	38.2%	57.1%	44.4%	30.6%
C/C=C/C=N/NC(=S)Nc1ccccc1	99%	106%	80.8%	102%	88.4%	88.2%	104%	89.5%	88.6%	97.5%	101%	89.3%	72.6%	112%	99.2%	92.1%	120%	91.8%	99.2%
Nc1ccc(S(=O)(=O)O)c2cc(S(=O)(=O)O)cc(O)c12	101%	108%	113%	105%	108%	97.8%	103%	112%	90.2%	97.1%	101%	102%	107%	105%	104%	100%	107%	102%	101%
C#Cc1cccc(Nc2ncnc3cc(OC)c(OCCCCCCC(=O)NO)cc23)c1	7.16% (active)	-13.4% (active)	2.04% (active)	7.79% (active)	-58.1% (active)	10.4%	-91.4% (active)	-78.3% (active)	-89.3% (active)	-29.5% (active)	25%	5.37% (active)	-16.8% (active)	-48% (active)	-30.1% (active)	-68.6% (active)	-86.3% (active)	3.23% (active)	-1.32% (active)
CC(C)Nc1cc(-c2c[nH]c(C(=O)N[C@H](CO)c3cccc(Cl)c3)c2)c(Cl)cn1	25.1%	1.57% (active)	51.8%	51.3%	28%	34.9%	-7.93% (active)	11.7%	14%	5.19% (active)	38.9%	52.2%	18.2%	16.2%	31%	35.3%	4.24% (active)	26.1%	12.6%
COC(=O)[C@H](C)NC(=O)[C@@H](OC)[C@@H]1Cc2cc3cc(OC4CC(OC5CC(O)C(O)C(C)O5)C(O)C(C)O4)c(C)c(O)c3c(O)c2C(=O)[C@H]1OC1CC(OC2CC(OC3CC(C)(O)C(O)C(C)O3)C(O)C(C)O2)C(O)C(C)O1 (some centres undefined)	19.3%	3.99% (active)	-63.8% (active)	8.48% (active)	7.45% (active)	8.21% (active)	-67.4% (active)	-52.8% (active)	-27.4% (active)	-37.7% (active)	21.9%	11.5%	5.72% (active)	13.1%	-1.98% (active)	27.5%	-66.5% (active)	14.5%	0.969% (active)
COc1cc2c(cc1O)c(=O)n(CCN(C)C)c1c3cc4c(cc3ncc21)OCO4	2.84% (active)	8.08% (active)	-37.2% (active)	-0.441% (active)	-49% (active)	-9.82% (active)	-50.9% (active)	-54.2% (active)	-56.3% (active)	-7.55% (active)	9.22% (active)	-5.86% (active)	-46.8% (active)	-45.5% (active)	-61.8% (active)	-10.2% (active)	-59.8% (active)	-11.3% (active)	-15.9% (active)
CS(=O)(=O)N1CCc2c(-c3cnc(N)nc3)nc(N3CCOCC3)nc21	9.65% (active)	6.31% (active)	-45.1% (active)	16.1%	12.4%	10.1%	-3.03% (active)	-41.1% (active)	1.28% (active)	-15.9% (active)	10.2%	8.6% (active)	-21.8% (active)	-21.4% (active)	0.427% (active)	-8.15% (active)	-49.9% (active)	22.2%	9.81% (active)
Clc1ccc(Nc2nccc(Nc3ccc4[nH]ncc4c3)n2)cc1	40.5%	16.6%	67.6%	78.1%	58.8%	24.9%	25.9%	33.5%	44.9%	80%	66.7%	51.6%	17.4%	61.6%	47.4%	52.3%	39.1%	5.15% (active)	23%
NC1(c2ccc(-c3nc4ccn5c(=O)[nH]nc5c4cc3-c3ccccc3)cc2)CCC1	15.2%	-7.85% (active)	-8.24% (active)	18.1%	-3.88% (active)	21.3%	-85.7% (active)	47.5%	-57.6% (active)	-66.7% (active)	40.6%	50.9%	28.6%	44.3%	36.2%	32.3%	-62.8% (active)	1.33% (active)	-13.2% (active)
COc1cccc(Nc2ncnn3ccc(CN4CC[C@@H](N)[C@H](O)C4)c23)c1	28.7%	27.1%	-44.6% (active)	43.1%	63.2%	56.3%	76.2%	93.4%	35.3%	89.7%	23.8%	18.9%	-34.3% (active)	-35.3% (active)	2.8% (active)	-13.5% (active)	-38.1% (active)	66.2%	17.6%
Cn1cc(-c2ncnc3ccc(-c4cnc(Cl)c(NS(C)(=O)=O)c4)cc23)c2ccccc21	13.2%	11.7%	-14.9% (active)	27.7%	24.4%	20.1%	-14.6% (active)	-18.8% (active)	9.88% (active)	0.439% (active)	11.7%	21.7%	-5.34% (active)	-1.34% (active)	13.3%	10.6%	-42.7% (active)	23.9%	7.73% (active)
CCCS(=O)(=O)Nc1ccc(F)c(C(=O)c2c[nH]c3ncc(-c4ccc(Cl)cc4)cc23)c1F	28.4%	4.44% (active)	8.13% (active)	40.4%	18.5%	21.8%	15.9%	-22.6% (active)	16.5%	1.65% (active)	43.1%	49.6%	19.5%	23.8%	24.4%	12.1%	-1.82% (active)	26.9%	15.6%
CC1(COc2ccc3c(c2)ncn3-c2ccc3cccc(N4CCC(N)CC4)c3n2)COC1	10.5%	0% (active)	14.4%	7.04% (active)	-36.4% (active)	30.2%	-13.8% (active)	99.3%	-57.2% (active)	15.2%	34.6%	32.4%	-3.3% (active)	32%	2.83% (active)	22.9%	85.1%	2.15% (active)	-4.11% (active)
